Screening data (PubChem BioAssay)
Rows were chosen to be rich in hits. Some 1.1% of all compounds tested hit in one or more screens of this group.
MOR-DOR inv ag – inverse agonist of human OPRM1-OPRD1 heterodimerization; cell-based MOR-DOR heterodimer luminescence, inverse agonism; inhibition, % at 9.3 µM; 0.21% of 340,000 active; AID 504357; in the data active = inhibition above about 22%, passing the limit was not always enough;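 also: 0% = cells with DMSO and 100% = wells without cells with DMSO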
HTR5A ag – counter-screen for OPRM1-OPRD1 agonists: human HTR5A agonism | HTR5A agonist assay, luminescence, cell-based | activation, % at 9.3 µM | 0.61% of 340,000 active; in the data active = activation mostly above about 9.5%, no sharp cut-off; inactive = mostly below about 7.6%;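 also: 0% = cells with vehicle only and 100% = reference agonist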
Target sequence (P47898 whole entry, looked up): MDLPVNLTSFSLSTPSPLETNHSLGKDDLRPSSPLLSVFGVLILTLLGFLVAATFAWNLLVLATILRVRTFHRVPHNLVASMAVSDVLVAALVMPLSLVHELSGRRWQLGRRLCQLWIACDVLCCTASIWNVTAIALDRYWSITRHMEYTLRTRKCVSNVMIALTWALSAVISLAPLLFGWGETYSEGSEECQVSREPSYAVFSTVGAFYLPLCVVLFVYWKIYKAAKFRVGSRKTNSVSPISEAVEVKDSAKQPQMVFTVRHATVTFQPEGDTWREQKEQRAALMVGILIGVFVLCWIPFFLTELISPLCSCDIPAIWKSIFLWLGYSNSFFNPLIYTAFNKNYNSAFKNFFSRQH
OPRM1-OPRD1 ag – OPRM1-OPRD1 heterodimerization agonism | activation, % at 9.3 µM | P35372+P41143 | 0.3% of 340,000 active | cells, luminescence;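 also: 0% = vehicle-treated cells and 100% = reference agonist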
HTR5A inv ctr – counter-screen for OPRM1-OPRD1 inverse agonists: human HTR5A inverse agonism; P47898; HTR5A cell line, luminescence; inhibition, % at 9.3 µM; 0.083% of 340,000 active; in the data active = inhibition mostly above about 23%, no sharp cut-off; inactive = mostly below about 18%;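 also: 0% = cells with DMSO and 100% = no-cell wells with DMSO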
MOR-DOR ag conf – confirmation of human OPRM1-OPRD1 heterodimerization agonists | shares compounds with OPRM1-OPRD1 ag | cells, MOR-DOR heterodimerization, luminescence complementation | activation, % at 9.3 µM | 45% of 830 active | AID 504904;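 also: 0% = vehicle-treated cells and 100% = reference agonist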
HTR5A ag counter – activates human HTR5A in OPRM1-OPRD1 agonist counter-screen; AID 504905; HTR5A agonist counterscreen, cell luminescence; 8% of 830 active; shares compounds with OPRM1-OPRD1 ag; activation, % at 9.3 µM; in the data active = activation above about 17%;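 also: 0% = vehicle-treated cells and 100% = reference agonist response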
* hit, by the source's call; i = inactive; nt = no result shown. Rule as the data show it, unless noted: active = activation above about 18%; inactive = the rest.

SMILES | MOR-DOR inv ag | HTR5A ag | OPRM1-OPRD1 ag | HTR5A inv ctr | MOR-DOR ag conf | HTR5A ag counter
CCCCCCCCCCCCCCCC[N+](C)(C)CCN(Cc1ccc(OC)cc1)c1ncccn1 | -163 | 23 | 29* | -32 | 35* | 0
COc1ccc(C2Nc3ccccc3C(=O)N2Cc2ccco2)cc1COc1ccc(NC(C)=O)cc1 (stereo not drawn) | i | 7 | 117* | -10 | 68* | -3
CCOC(=O)C1(Cc2ccc(Cl)cc2)CCN(Cc2cn(CC)nc2C)CC1 | -102 | 6 | 21* | -18 | 11 | 0
CN(CC(=O)NC1CCN(Cc2ccccc2)CC1)S(=O)(=O)c1ccc(Cl)cc1 | 0 | -2 | 0 | -15 | nt | nt
COc1cccc(-n2nc(C(N)=O)c(O)cc2=O)c1 | 14 | 2 | -2 | -5 | nt | nt
COc1cc(C(=O)Nc2nc3ccc(S(C)(=O)=O)cc3s2)cc(OC)c1C | -198 | 6 | 37* | -15 | 14 | 9
Oc1ccc(Br)cc1CNc1cccc2cccnc12 | -89 | 1 | 19* | -3 | -2 | -9
Cc1cc(C(=O)NCC(c2ccco2)N(C)C)ccc1[N+](=O)[O-] (stereo not drawn) | -214 | 2 | 34* | -5 | 26* | 2
Cn1c(=O)n(C)c2cc(C(=O)O)ccc21 | 0 | 0 | 0 | 13 | nt | nt
COCCCn1c(N)c(-c2nc3ccccc3n2C)c2nc3ccccc3nc21 | i | -2 | 117* | 5 | 142* | -1
Cc1c(CN2CCC(n3nccc3NC(=O)C3CC3)CC2)[nH]c2ccccc12 | -242 | 7 | 45* | 12 | 1 | 31*
C=CCn1c(SCC(=O)Nc2ccccc2C)nc2sc(C)c(C)c2c1=O | -16 | 1 | 3 | -20 | nt | nt
CCn1ncc(CN2CCCC(CNC(=O)c3ccc(F)cc3)C2)c1C (stereo not drawn) | -1 | 6 | 0 | 1 | nt | nt
Nc1ccc2c(c1)C(=O)C(=O)c1ccccc1-2 | -125 | 4 | 25* | -11 | 0 | 1
CCOc1ccc(C(=O)Nc2nnc(S(=O)(=O)N3CCCCC3)s2)cc1 | 6 | 0 | -1 | -4 | nt | nt
Cc1ccc(CNC(=O)CS(=O)(=O)Cc2nc(-c3ccccc3F)oc2C)cc1 | -10 | 5 | 2 | -15 | nt | nt
COc1ccc(NS(=O)(=O)c2ccc(O)c(NC(=O)c3cc4c(C)nn(-c5ccc(F)cc5)c4s3)c2)cc1 | -123 | 0 | 20* | 1 | 51* | 1
Cc1cc(N2CCN(c3ccc([N+](=O)[O-])c4cccnc34)CC2)c2ccccc2n1 | -216 | 2 | 36* | -5 | 52* | 10
C[C@H]1CN([C@@H](C)CO)C(=O)c2cc(NS(=O)(=O)c3ccc(F)cc3)ccc2O[C@H]1CN(C)S(=O)(=O)c1cn(C)cn1 | 11 | 2 | -2 | 12 | nt | nt
O=C(NC1CCCCCC1)c1cccs1 | 3 | 3 | -1 | -42 | nt | nt
Cc1cccc(NC(=O)COc2ccc(Br)cc2/C=N/O)c1 | -6 | 1 | 1 | 5 | nt | nt
O=C1C=CC(=O)c2c(O)c(N3CCN(CCOCCO)CC3)c(Br)c(O)c21 | -123 | -2 | 25* | 8 | 6 | -4
Cn1c(SCC(=O)Nc2ccc(F)cc2)nc2c([nH]c3ccccc32)c1=O | -129 | 4 | 25* | -12 | 18* | 5
COc1ccc(CCn2c(=S)[nH]c3cc(C(=O)NCc4ccco4)ccc3c2=O)cc1OC | -127 | -1 | 28* | -1 | 24* | 5
CC1=CC(C)(C)N=C(Nc2nc(C)c3cc(C)cc(C)c3n2)N1 | -94 | 5 | 19* | 12 | 21* | 2
SMILES | MOR-DOR inv ag | HTR5A ag | OPRM1-OPRD1 ag | HTR5A inv ctr | MOR-DOR ag conf | HTR5A ag counter
Cc1ccc(-c2cc(Cc3ccccn3)c(=O)[nH]n2)cc1 | 9 | -4 | -2 | -27 | nt | nt
O=C(Nc1nc(-c2ccc3c(c2)OCCO3)cs1)C1CCCC1 | -6 | 8 | 1 | -35 | nt | nt
CCOC(=O)C1(CCOc2ccccc2)CCN(Cc2ccc(NC(C)=O)cc2)CC1 | i | -4 | 92* | 10 | 8 | 7
CC(=O)Nc1ccc(S(=O)(=O)Nc2nc3ccccc3nc2Nc2ccccc2)cc1 | 5 | 5 | -1 | -13 | nt | nt
S=C(NCCc1ccccc1)N1CCN(C23CC4CC(CC(C4)C2)C3)CC1 | -96 | -3 | 20* | 7 | 10 | 1
CCc1ccc2nc(N(CCCN(C)C)C(=O)c3ccc(S(=O)(=O)N(C)C4CCCCC4)cc3)sc2c1 | -106 | 2 | 19* | -25 | 50* | 3
CCOC(=O)C1(CCCc2ccccc2)CCN(C(=O)CCc2cnn(C)c2)CC1 | -3 | -2 | 0 | 4 | nt | nt
O=c1c2[nH]cnc2n(-c2ccccc2)c(=O)n1Cc1ccccc1 | 26 | -2 | -6 | 6 | nt | nt
CN(C)C(CNC(=O)CCc1nc2ccccc2s1)c1ccccc1 (stereo not drawn) | -267 | 5 | 33* | -14 | 0 | 0
Cc1ccccc1NC(=O)c1ccccc1NC(=O)CCC(=O)O | 2 | 4 | 0 | -14 | nt | nt
COc1cc(/C=N/N=C2/C(=O)Nc3ccccc32)cc(OC)c1O | 1 | -5 | 0 | 33 | nt | nt
Cc1ccc(-n2cc(CNCCc3ncc(C)[nH]3)c(-c3ccc(F)cc3)n2)cc1 | -10 | -1 | 2 | 3 | nt | nt
CCOc1ccc(NC(=O)N2CCC(n3nnc4cc(C)ccc43)CC2)cc1 | 11 | -1 | -2 | 1 | nt | nt
CN(C)C(CNC(=O)c1ccc2ccccc2n1)c1ccccc1 (stereo not drawn) | -437 | 3 | 58* | -8 | -2 | 0
COc1ccc(C2/C=C\CN(C(=O)Nc3ccc(C(F)(F)F)cc3)CC(=O)N2Cc2ccc(F)cc2)cc1 (stereo not drawn) | -318 | 20* | 58* | -50 | 0 | -3
CC12COC3(P(=O)(c4ccccc4)c4ccccc4)CC1CCC23CP(=O)(c1ccccc1)c1ccccc1 (stereo not drawn) | 3 | 3 | 0 | 1 | nt | nt
CN(C)C(CNC(=O)C1CCN(S(=O)(=O)c2ccccc2)CC1)c1ccccc1 (stereo not drawn) | -1 | 6 | 0 | -17 | nt | nt
CCn1c(SCc2ccc(OC)cc2)nnc1-c1ccncc1 | 21 | 5 | -5 | -5 | nt | nt
Cc1ccc(C(=O)NCC(=O)N(C)Cc2ccc(Cl)cc2Cl)s1 | -3 | -3 | 0 | 7 | nt | nt
